Rows were chosen to be rich in hits. Some 10% of all compounds tested hit in one or more screens of this group.
Luc counter: Counterscreen for Luciferase (Kinase-Glo TM) Inhibition. Potency, µM (doses to about 38.3 µM), actives largely listed as inhibitors. Luciferin 4-monooxygenase (Photuris pensylvanica), Q27757. Kinase-Glo luciferase, ATP luminescence, 8 min. 200,000 tested, 0.28% active; active = well fitted inhibition curve with a large enough effect; inconclusive = small, poorly fitted or top-dose-only effect; also: nearly all actives have a fitted effect of over 60% in size
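Substrate mix (final 50 mM imidazole pH 7.2, 50 mM KCl, 7 mM MgCl2, 10 uM ATP, 0.01% Tween 20, 0.05% BSA) plus pin-tool compound, then Kinase-Glo detection mix; 8 min ambient, luminescence read.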
ALDH1A1 inh: qHTS Assay for Inhibitors of Aldehyde Dehydrogenase 1 (ALDH1A1); Aldehyde dehydrogenase 1A1 (Homo sapiens), P00352; Purified ALDH1A1, NADH fluorescence, propionaldehyde substrate; Potency, µM (highest dose often 75.3 µM), actives largely listed as inhibitors; 220,000 tested, 7.3% active; AID 1030, 2008
Lamin A splicing: qHTS Assay for Modulators of Lamin A Splicing; HeLa LMNA splicing GFP/RFP minigene ratio, 48 h; Potency, µM (top dose mostly 46.1 µM), hits mostly inhibitors; 200,000 tested, 0.01% active; AID 1487, 2009; active = well fitted inhibition curve with a large enough effect in the signal ratio, with a control signal flat, not every such curve was filed as active; inconclusive = small, poorly fitted or top-dose-only effect, or effect the other way, or a change in a side signal; the % refers to the signal ratio
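S3 HeLa cells stably expressing lamin A-EGFP splicing minigene plus DsRed2, 600 cells/well, 48 h compound exposure at 37C. Laser-scanning cytometry; analysed as GFP (500-530 nm)/RFP (575-640 nm) total intensity ratio; 0.5% DMSO vehicle.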
IMPase inh: qHTS Assay for Identifying the Cell-Membrane Permeable IMPase Inhibitors; Inositol monophosphatase 1 (Rattus norvegicus), P97697; CHO-M1 cells, IP1 accumulation, HTRF TR-FRET ratio; inhibition (IP1 accumulation), % at 46.1 µM; 120,000 tested, under 10 active; active = well fitted curve in the direction sought with a large enough effect in the signal ratio, not every such curve was filed as active; inconclusive = small, poorly fitted or top-dose-only effect, or a change in a side signal; inactive = no such curve, though single readings can be large or run the other way; the % refers to the signal ratio;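 also: cells stimulated with carbachol in lithium chloride buffer; higher means more IMPase inhibition seen as more IP1 and lower FRET ratio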
Target sequence (P97697 whole entry, looked up): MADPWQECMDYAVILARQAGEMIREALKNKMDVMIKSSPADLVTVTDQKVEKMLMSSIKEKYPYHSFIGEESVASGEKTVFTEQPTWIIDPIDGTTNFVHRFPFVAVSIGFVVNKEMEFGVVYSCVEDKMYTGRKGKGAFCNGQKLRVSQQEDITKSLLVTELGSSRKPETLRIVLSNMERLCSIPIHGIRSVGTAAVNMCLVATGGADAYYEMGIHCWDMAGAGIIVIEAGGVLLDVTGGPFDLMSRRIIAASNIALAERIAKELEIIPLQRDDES
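Elevated IP1 in lysates lowers TR-FRET signal (665/620 ratio and 620 channel reported). Cells were CHO-M1, given carbachol (50 uM as added) plus 50mM LiCl, pH 7.4, 30 min, 37C; compounds titrated up to 46 uM; AC50 by Hill equation.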
PNC inhibitor: High Content Assay for Compounds that inhibit the Assembly of the Perinucleolar Compartment | PC3M PTB-GFP, PNC prevalence imaging, 16 h; hits give low values | activity change (PNC), negative = inhibition, % at 10 µM | 140,000 tested, 3.1% active;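 active = readout at or below -70, meaning at least 70% loss of cells showing the perinucleolar compartment, a nuclear body marking cancer cells; inconclusive = readout between -30 and a set limit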
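Read-out is percentage of cells bearing a perinucleolar compartment, from automated 20x imaging of fixed, Hoechst-stained PC3M PTB-GFP cells. Cells were seeded 4 h, then exposed 16 h to compound (23 nl of library stock) in duplicate plates.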
HPGD inh: qHTS Assay for Inhibitors of HPGD (15-Hydroxyprostaglandin Dehydrogenase); Potency, µM, usual class: inhibitors; purified HPGD, NADH fluorescence kinetic, PGE2 substrate; 150,000 tested, 4.3% active; 15-hydroxyprostaglandin dehydrogenase [NAD(+)] (Homo sapiens), P15428
Target sequence (P15428 whole entry, looked up): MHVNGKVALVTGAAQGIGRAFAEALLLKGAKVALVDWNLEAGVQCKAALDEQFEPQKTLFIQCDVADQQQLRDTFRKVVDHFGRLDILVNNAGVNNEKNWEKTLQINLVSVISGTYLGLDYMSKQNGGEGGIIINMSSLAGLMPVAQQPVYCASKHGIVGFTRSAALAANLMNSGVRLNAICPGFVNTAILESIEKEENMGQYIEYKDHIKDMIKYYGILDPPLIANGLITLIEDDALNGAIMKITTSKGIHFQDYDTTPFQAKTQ
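NADH formation kinetics: reaction with 30 uM PGE2 and 1 mM NAD+ (final), 20 nM enzyme, Tris-HCl pH 8 with Tween 20, after 15 min compound preincubation at room temperature. Fluorescence change, last versus first of five reads.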
A number is an active result; – = inactive; ? = inconclusive; · = not tested or not shown; [ ] = dose if it differs, or a comment. Unless noted, calls follow the shape of the dose curve; as a rule, active = well fitted inhibition curve with a large enough effect (not every such curve was filed as active); inconclusive = small, poorly fitted or top-dose-only effect, or another doubt; inactive = no such curve, though single readings can be large or run the other way.

SMILES	Luc counter	ALDH1A1 inh	Lamin A splicing	IMPase inh	PNC inhibitor	HPGD inh
NC(=O)C[C@@H]1N[C@]2(C(=O)Nc3ccccc32)[C@@H]2C(=O)N(c3cc(C(F)(F)F)ccc3Cl)C(=O)[C@H]12	–	–	–	?	–	–
Cc1nc(Nc2nc3ccccc3o2)nc(C)c1C	11µM	–	·	·	·	·
N#C/C(=N/Nc1ccc(S(=O)(=O)N2CCOCC2)cc1)C(N)=O	–	–	–[9.22 µM]	·	·	·
CCOC(=O)N1CCN(c2cc(C)nc3nc(C)nn23)CC1	–	–	–	–	?	–
O=C(CSc1nnc(Cc2ccccc2)o1)N1CCCc2ccccc21	–	18µM	–	–	–	?
Cc1ccc(C(=O)[C@@H]2[C@H]3C4COC(O4)C(=O)[C@@H]3[C@H]3C=Cc4ccccc4N32)cc1 (stereo not given in full)	–	?	·	–	·	–
CC(=O)Nc1nonc1-c1nnc(SCC(=O)Nc2cc(C)cc(C)c2)n1C	·	·	–	·	·	·
O=C(CCc1c[nH]c2ccccc12)N1CCN(c2ccc(O)cc2)CC1	–	8.9µM	?	·	·	·
NCC[C@H]1CCC[C@H](CCN)N1	·	·	·	–	·	·
CCCOc1ccc(NC(=O)CC2C(=O)N(CC)C(=S)N2CCNC(C)=O)cc1 (stereo not given)	–	–	–	·	-113.4	–
C=CCn1cc(/C=N/N2C(=O)C3C4C=CC(C4)C3C2=O)c2ccccc21 (stereo not given)	–	25µM	–	·	·	·
CCCCn1c(=O)nc2n(-c3ccc(F)cc3)c3ccccc3cc-2c1=O	·	·	·	–	·	·
CCOC(=O)C1CCCN(S(=O)(=O)c2ccc(OC)cc2)C1 (stereo not given)	–	3.16µM	–	–	–	–
Cc1ccc(C(=O)OCC(=O)c2cc(C)n(CC3CCCO3)c2C)cc1 (stereo not given)	–	–	–	·	·	·
CCc1cccc(N2C(=O)CS(=O)(=O)C23C(=O)N(Cc2ccccc2)c2ccc(C)cc23)c1 (stereo not given)	·	·	–	·	·	·
O=C(COC(=O)c1ccc2c(c1)OCCO2)Nc1cccc(S(=O)(=O)N2CCOCC2)c1	–	–	–	·	·	·
COc1ccc(-c2cc(C(=O)N3CCOCC3)c3cc(C)ccc3n2)cc1	–	?	–	–	–	?
COc1cc(/C=C2\SC(c3ccc(C)cc3)=NC2=O)ccc1O	–	?	–	–	-95	?
O=C(CSc1nnc(-c2ccc(S(=O)(=O)N3CCOCC3)cc2)o1)c1ccccc1F	–	?	–	–	?	–
CCN(C(=O)CCS(=O)(=O)c1ccc(Br)cc1)c1ccc2c(c1)OCO2	–	16µM	–	–	–	–
COc1ccccc1-n1ncc2c(=O)[nH]c(SCC(=O)Nc3ccc(Cl)cc3)nc21	·	·	–	·	·	·
O=[N+]([O-])c1ccccc1S(=O)(=O)N1CCN(CC2CC=CCC2)CC1 (stereo not given)	–	14µM	–	·	·	·
O=c1c([N+](=O)[O-])c(NCCN2CCCCCC2)c2ccccc2n1-c1ccccc1	–	4µM	–	·	?	–
c1ccc(-c2cc3c(nn2)CCc2nonc2-3)cc1	–	?	–	–	-102.4	–
CCOc1ccccc1NC(=S)NC(=O)CCCOc1ccc(Cl)cc1Cl	–	11µM	?	–	–	–
SMILES	Luc counter	ALDH1A1 inh	Lamin A splicing	IMPase inh	PNC inhibitor	HPGD inh
CN(C)/C=C1/C(=O)N(c2ccc([N+](=O)[O-])cc2)N=C1c1ccccc1	–	16µM	?	·	?	–
O=C(c1sc2ccccc2c1Cl)N1CCN(c2ncccn2)CC1	–	13µM	?	·	–	–
S=c1[nH]nc(-c2ccccc2)c2ccccc12	–	8.9µM	–	·	·	·
CCn1ccc2cc(S(=O)(=O)N3CCC(C(=O)NCc4ccc(OC(C)C)cc4)CC3)ccc21	·	·	–	·	·	·
CCOC(=O)c1c(NC(=O)C(Sc2ccccc2)c2ccccc2)sc(C(=O)N(C)C)c1C (stereo not given)	–	–	?	·	?	–
Cc1ccc(Cn2nnc3c(=O)[nH]c(C4CCCN(C(=O)Nc5ccc(F)cc5F)C4)nc32)cc1 (stereo not given)	–	?	–	–	–	–

Screens deposited in PubChem BioAssay by National Center for Advancing Translational Sciences (NCATS).
